PubChem BioAssay (NCI)
The panel holds about 79,000 compounds, 15% with a hit somewhere; the sample as a whole holds those more often. A number with no mark means an inactive call. Cut-off read from the data, not from the text of the source: active = growth inhibition above about 70%; inactive = the rest.

Test: NCI Yeast Anticancer Drug Screen. Data for the mlh1 rad18 strain (AID 175)
Conditions: S. cerevisiae mlh1 rad18 strain growth inhibition; at 50.0 µM; hits give high values
Outline: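 Growth inhibition of the yeast strain was measured after compound exposure and expressed relative to vehicle-treated controls. The strain carries defined defects in DNA damage repair.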

SMILES | growth inhibition
COc1ccc(CCNC(=O)CC(C)=O)cc1 | -41.8%
CO/C(Cc1cc(O)cc(O)c1)=N\N | -4.1%
CCCNc1nc(Cl)nc2c1cnn2C | 6.95%
NNC(=O)CCC(=O)NC1C2CC3CC(C2)CC1C3 (configuration not stated) | 25.2%
COC(=O)CCSSCCC(=O)OC | 24.9%
CC1=C(O)c2ccccc2C(=O)C1=O | 23.8%
Cc1cc2nc(CC(O)c3nc4cc(C)c(C)cc4[nH]3)[nH]c2cc1C (configuration not stated) | 5.8%
C=Cc1c(C)c2cc3[nH]c(cc4nc(cc5nc(cc1[nH]2)C(C)=C5CCC(=O)OC)C(CCC(=O)OC)=C4C)c(C)c3C=C | -5.85%
C=NNC(=O)c1ccncc1 | 5.9%
Nc1nc2cc(COc3ccc(C(=O)O)cc3)ccc2nc1-c1ccccc1 | -15.1%
CC(=O)NC1C(=O)N(c2ccccc2)N=C1C (configuration not stated) | 9.85%
O=[N+]([O-])c1c(F)cc(F)cc1F | -6.65%
O=C1c2ccccc2-c2nnc(-c3ccc(Cl)cc3)cc21 | -18.3%
CN(C)S(=O)(=O)C1(c2ccccc2)CCCC1 | 1.9%
Clc1ccc2c(NCCCCN=Cc3ccccc3)ccnc2c1 | -12.7%
Cc1nnc(-c2cn(C3OC(CO)C(O)C3O)c3ncnc(N)c23)nc1C (configuration not stated) | 8.9%
O=C(O)Cc1ccc(OCCCCCOc2ccc(CC(=O)O)cc2)cc1 | 4.35%
CC(C)NCC(=O)CCCBr | 10.8%
Nc1ccc(C(=O)O)c([N+](=O)[O-])c1 | -2.1%
Cc1ccccc1CN | 23.6%
CCNC(=O)CCP(=O)(CCC(=O)NCC)CCC(=O)NCC | 6%
C1=COC(C=Nc2ccccc2)CC1 (configuration not stated) | -12.6%
